Data reported in the supplement of paper PMC10849652.
About 7,900 targets were measured; listed, in parts, are those with a hit and a random draw of the rest. About 0.6% of all pairs of compound and target were hits.

Experiments:
Assay in all cases: log2 fold change, soluble protein after heating vs DMSO (PISA); higher = thermal stabilisation; K562 cells, 10 uM, 30 min; active = over 0.2 and 3.5 SD of the protein, either way, in both replicates (recomputed)
saracatinib = compound: CN1CCN(CCOc2cc(OC3CCOCC3)c3c(Nc4c(Cl)ccc5c4OCO5)ncnc3c2)CC1 [saracatinib]
In short: (§1)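 For each measurement, 10 μM compound was applied for 30 min to K562 cells at 2×10^6 cells/mL. Aliquots were heated for 3 min across 48°C-58°C, pooled, and extracted in PBS with 0.5% NP-40 at 4°C; the supernatant after 21,000xg for 90 min was soluble protein. This was quantified by TMTpro 16plex LC-MS/MS with channel sums equalised, and thermal stability was reported relative to control samples from duplicates, on a log2 fold-change scale.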

sotrastaurin = compound: CN1CCN(c2nc(C3=C(c4c[nH]c5ccccc45)C(=O)NC3=O)c3ccccc3n2)CC1 [sotrastaurin]
In short: as §1

alvocidib = compound: CN1CC[C@H](c2c(O)cc(O)c3c(=O)cc(-c4ccccc4Cl)oc23)[C@H](O)C1 [alvocidib]
In short: as §1

Tubastatin A = compound: CN1CCc2c(c3ccccc3n2Cc2ccc(C(=O)NO)cc2)C1 [Tubastatin A]
In short: as §1

[1] = compound: CNC(=O)C1=CC=CC=C1NC2=NC(=NC=C2Cl)NC3=C(C=C(C=C3)N4CCOCC4)OC
In short: as §1

defactinib = compound: CNC(=O)c1ccc(Nc2ncc(C(F)(F)F)c(NCc3nccnc3N(C)S(C)(=O)=O)n2)cc1 [defactinib]
In short: as §1

rucaparib = compound: CNCc1ccc(-c2[nH]c3cc(F)cc4c3c2CCNC4=O)cc1 [rucaparib]
In short: as §1

[2] = compound: CNc1nc(-c2ccc3c(N)n[nH]c3c2)cc(N2C[C@@H](C(=O)NC3CCCCC3)CC[C@H]2C)n1
In short: as §1

encorafenib = compound: COC(=O)N[C@@H](C)CNc1nccc(-c2cn(C(C)C)nc2-c2cc(Cl)cc(NS(C)(=O)=O)c2F)n1 [encorafenib]
In short: as §1

[3] = compound: COC(=O)[C@H](CCSC)NC(=O)C1=C(C=C(C=C1)NC[C@H](CS)N)C2=CC=CC=C2
In short: as §1

Measured: log2 fold change

RPS5 (UniProt P46782)
inactive: saracatinib -0.038 | sotrastaurin 0.018 | alvocidib 0.167 | Tubastatin A 0.084 | [1] 0.065 | defactinib 0.121 | rucaparib 0.096 | [2] 0.103 | encorafenib 0.054 | [3] -0.026

RAB33B (UniProt Q9H082)
Sequence of UniProt Q9H082 (Q9H082 whole entry, looked up): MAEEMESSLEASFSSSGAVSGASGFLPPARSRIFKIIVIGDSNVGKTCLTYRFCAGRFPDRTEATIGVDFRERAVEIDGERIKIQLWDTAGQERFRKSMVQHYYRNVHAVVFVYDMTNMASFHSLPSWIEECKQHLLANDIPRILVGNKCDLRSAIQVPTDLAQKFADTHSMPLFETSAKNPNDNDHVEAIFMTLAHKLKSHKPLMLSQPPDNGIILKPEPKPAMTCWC
inactive: saracatinib 0.158 | sotrastaurin 0.057 | alvocidib 0.038 | Tubastatin A 0.013 | [1] -0.01 | defactinib -0.005 | rucaparib 0.035 | [2] -0.031 | encorafenib 0 | [3] 0.032

SHCBP1 (UniProt Q8NEM2)
Sequence of UniProt Q8NEM2 (Q8NEM2 whole entry, looked up): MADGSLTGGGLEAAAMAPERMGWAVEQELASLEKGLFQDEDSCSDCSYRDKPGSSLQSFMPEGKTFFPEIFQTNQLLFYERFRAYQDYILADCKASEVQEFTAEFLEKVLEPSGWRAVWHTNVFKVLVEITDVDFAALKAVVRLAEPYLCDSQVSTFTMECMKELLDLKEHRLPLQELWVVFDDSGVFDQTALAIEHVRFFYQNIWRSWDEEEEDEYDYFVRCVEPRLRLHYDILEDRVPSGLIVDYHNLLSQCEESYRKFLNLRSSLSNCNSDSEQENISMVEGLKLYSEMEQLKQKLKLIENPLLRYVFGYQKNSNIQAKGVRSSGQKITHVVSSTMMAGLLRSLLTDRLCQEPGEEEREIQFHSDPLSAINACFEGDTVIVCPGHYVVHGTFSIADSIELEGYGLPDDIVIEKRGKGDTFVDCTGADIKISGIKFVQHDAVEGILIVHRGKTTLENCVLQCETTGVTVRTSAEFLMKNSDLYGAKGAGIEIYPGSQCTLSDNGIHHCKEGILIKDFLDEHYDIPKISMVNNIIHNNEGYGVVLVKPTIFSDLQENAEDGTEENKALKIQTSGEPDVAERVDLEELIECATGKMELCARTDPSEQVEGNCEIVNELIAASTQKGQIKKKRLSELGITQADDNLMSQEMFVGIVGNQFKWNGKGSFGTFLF
inactive: saracatinib -0.044 | sotrastaurin 0.017 | alvocidib -0.07 | Tubastatin A 0.174 | [1] -0.061 | defactinib -0.194 | rucaparib -0.104 | [2] -0.081 | encorafenib 0.149 | [3] -0.018

RFC3 (UniProt P40938)
inactive: saracatinib -0.021 | sotrastaurin 0.032 | alvocidib -0.036 | Tubastatin A 0.023 | [1] 0.031 | defactinib -0.052 | rucaparib -0.011 | [2] 0.007 | encorafenib 0.062 | [3] -0.058

RIPK1 (UniProt Q13546)
inactive: saracatinib -0.197 | sotrastaurin -0.208 | alvocidib -0.047 | Tubastatin A 0.017 | [1] 0.191 | defactinib 0.028 | rucaparib 0.161 | [2] 0.212 | encorafenib 0.073 | [3] -0.097

RPL38 (UniProt P63173)
inactive: saracatinib -0.018 | sotrastaurin 0.01 | alvocidib 0.088 | Tubastatin A 0.014 | [1] 0.027 | defactinib 0.126 | rucaparib 0.093 | [2] 0.044 | encorafenib 0.003 | [3] 0.037

RECQL (UniProt P46063)
inactive: saracatinib 0.053 | sotrastaurin -0.012 | alvocidib -0.073 | Tubastatin A 0.021 | [1] 0.061 | defactinib -0.071 | rucaparib -0.002 | [2] -0.013 | encorafenib 0.026 | [3] -0.026

RUFY1 (UniProt Q96T51)
Sequence of UniProt Q96T51 (Q96T51 whole entry, looked up): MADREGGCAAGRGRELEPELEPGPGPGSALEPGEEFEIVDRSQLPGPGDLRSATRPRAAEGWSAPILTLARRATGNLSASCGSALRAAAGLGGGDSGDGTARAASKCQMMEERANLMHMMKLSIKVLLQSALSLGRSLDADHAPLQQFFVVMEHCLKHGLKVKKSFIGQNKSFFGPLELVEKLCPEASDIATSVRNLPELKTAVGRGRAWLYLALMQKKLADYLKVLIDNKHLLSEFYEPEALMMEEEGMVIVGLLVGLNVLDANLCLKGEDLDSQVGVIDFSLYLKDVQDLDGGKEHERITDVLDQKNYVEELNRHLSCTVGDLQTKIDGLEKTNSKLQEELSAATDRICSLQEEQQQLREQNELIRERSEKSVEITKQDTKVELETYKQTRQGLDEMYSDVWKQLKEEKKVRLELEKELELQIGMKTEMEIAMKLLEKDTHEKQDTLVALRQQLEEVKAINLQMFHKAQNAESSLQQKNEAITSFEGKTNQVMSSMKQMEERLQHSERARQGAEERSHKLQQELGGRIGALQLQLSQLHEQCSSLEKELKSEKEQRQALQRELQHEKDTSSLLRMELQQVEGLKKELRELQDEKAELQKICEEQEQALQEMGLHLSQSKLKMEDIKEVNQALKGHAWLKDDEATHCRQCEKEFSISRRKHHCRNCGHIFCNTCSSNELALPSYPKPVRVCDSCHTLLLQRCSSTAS
inactive: saracatinib -0.037 | sotrastaurin -0.174 | alvocidib -0.041 | Tubastatin A -0.012 | [1] 0.045 | defactinib -0.071 | rucaparib 0.032 | [2] -0.09 | encorafenib 0.077 | [3] -0.02

RANBP2 (UniProt P49792)
Sequence of UniProt P49792 (P49792 whole entry, looked up): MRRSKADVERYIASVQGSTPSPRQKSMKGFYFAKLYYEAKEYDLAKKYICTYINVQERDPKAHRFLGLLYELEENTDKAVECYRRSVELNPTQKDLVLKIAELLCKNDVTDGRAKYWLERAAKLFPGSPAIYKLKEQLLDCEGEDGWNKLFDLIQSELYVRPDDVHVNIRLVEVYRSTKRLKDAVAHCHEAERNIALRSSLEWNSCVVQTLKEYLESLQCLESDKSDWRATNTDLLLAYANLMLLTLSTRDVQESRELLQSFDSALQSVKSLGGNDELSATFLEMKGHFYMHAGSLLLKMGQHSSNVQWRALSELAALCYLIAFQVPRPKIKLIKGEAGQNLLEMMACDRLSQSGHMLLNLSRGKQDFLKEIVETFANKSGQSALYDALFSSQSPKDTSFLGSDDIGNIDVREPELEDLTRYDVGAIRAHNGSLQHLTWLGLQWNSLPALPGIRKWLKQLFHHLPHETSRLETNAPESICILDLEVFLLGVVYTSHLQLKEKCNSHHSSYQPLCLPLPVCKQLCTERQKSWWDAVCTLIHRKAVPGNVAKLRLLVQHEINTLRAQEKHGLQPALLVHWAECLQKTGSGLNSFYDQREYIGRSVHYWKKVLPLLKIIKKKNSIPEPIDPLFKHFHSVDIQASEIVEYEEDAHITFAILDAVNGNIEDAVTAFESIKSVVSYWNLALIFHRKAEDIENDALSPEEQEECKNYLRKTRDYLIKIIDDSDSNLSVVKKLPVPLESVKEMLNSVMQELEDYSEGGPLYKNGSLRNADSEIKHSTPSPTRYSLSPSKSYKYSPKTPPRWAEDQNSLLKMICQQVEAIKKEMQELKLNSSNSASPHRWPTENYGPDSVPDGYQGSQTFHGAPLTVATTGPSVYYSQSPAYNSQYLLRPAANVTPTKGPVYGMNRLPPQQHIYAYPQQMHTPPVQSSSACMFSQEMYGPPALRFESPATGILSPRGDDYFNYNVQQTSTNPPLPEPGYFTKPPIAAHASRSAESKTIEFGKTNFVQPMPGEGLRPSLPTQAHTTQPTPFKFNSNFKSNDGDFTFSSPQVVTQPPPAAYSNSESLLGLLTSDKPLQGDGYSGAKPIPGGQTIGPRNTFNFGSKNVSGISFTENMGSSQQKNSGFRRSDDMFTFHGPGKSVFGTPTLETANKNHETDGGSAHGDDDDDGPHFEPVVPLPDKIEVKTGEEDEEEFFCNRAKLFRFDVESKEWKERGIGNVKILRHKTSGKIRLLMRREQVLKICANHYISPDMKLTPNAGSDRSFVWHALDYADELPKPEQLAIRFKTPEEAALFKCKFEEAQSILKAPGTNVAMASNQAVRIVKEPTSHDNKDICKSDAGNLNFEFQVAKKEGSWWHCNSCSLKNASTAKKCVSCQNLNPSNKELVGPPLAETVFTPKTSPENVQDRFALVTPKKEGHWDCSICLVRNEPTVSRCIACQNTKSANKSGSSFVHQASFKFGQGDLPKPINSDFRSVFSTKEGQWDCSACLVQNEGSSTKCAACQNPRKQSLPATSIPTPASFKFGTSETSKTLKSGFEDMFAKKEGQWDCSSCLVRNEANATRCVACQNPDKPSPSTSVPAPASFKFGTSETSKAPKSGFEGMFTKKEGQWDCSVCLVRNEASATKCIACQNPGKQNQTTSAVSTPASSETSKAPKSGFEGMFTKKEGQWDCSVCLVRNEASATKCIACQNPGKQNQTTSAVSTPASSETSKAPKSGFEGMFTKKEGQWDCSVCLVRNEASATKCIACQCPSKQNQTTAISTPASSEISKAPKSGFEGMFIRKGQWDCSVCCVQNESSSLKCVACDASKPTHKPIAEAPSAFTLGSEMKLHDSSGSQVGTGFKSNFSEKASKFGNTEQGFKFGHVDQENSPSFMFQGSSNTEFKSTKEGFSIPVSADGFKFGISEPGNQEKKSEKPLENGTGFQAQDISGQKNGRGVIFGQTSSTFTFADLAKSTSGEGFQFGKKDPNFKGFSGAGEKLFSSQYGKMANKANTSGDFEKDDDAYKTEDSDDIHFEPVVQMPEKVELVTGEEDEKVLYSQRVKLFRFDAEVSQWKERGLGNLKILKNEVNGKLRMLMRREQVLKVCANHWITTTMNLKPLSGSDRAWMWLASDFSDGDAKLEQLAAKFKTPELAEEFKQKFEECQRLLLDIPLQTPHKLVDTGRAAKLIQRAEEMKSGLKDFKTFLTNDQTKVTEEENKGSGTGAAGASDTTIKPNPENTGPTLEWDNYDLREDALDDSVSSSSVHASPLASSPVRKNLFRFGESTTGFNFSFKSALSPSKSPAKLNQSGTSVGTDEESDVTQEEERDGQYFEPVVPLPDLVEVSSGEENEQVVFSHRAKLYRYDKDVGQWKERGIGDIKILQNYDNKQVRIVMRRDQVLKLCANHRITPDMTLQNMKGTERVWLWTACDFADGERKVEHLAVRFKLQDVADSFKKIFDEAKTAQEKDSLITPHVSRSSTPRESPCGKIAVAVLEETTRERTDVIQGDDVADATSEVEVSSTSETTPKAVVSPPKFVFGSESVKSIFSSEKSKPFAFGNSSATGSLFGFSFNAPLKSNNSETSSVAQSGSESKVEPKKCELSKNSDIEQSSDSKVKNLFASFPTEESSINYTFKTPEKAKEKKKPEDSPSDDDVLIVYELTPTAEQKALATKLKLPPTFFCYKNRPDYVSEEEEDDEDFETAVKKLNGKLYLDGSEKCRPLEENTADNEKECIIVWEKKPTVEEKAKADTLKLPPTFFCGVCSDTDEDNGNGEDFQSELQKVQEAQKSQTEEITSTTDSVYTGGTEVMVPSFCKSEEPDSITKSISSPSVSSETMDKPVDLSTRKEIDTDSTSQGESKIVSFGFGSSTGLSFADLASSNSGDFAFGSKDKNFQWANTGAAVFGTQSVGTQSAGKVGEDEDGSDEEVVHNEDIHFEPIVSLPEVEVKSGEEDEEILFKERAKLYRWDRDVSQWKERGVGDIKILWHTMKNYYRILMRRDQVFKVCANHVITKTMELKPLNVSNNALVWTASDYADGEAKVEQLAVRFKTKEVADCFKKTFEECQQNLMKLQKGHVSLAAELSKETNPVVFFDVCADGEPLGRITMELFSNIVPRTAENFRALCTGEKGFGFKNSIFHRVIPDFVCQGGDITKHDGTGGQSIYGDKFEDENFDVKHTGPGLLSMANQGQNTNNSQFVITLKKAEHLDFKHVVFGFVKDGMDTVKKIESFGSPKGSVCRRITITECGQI
inactive: saracatinib -0.011 | sotrastaurin -0.06 | alvocidib -0.079 | Tubastatin A -0.016 | [1] 0.886 | defactinib -0.009 | rucaparib -0.028 | [2] -0.016 | encorafenib -0.045 | [3] -0.03

SEC23IP (UniProt Q9Y6Y8)
inactive: saracatinib -0.097 | sotrastaurin -0.048 | alvocidib -0.157 | Tubastatin A 0.043 | [1] -0.092 | defactinib -0.156 | rucaparib -0.019 | [2] -0.045 | encorafenib 0.058 | [3] 0.025

RETREG3 (UniProt Q86VR2)
inactive: saracatinib 0.164 | sotrastaurin 0.035 | alvocidib -0.023 | Tubastatin A 0.022 | [1] 0.011 | defactinib -0.015 | rucaparib 0.004 | [2] -0.011 | encorafenib -0.018 | [3] 0.032

ROCK2 (UniProt O75116)
inactive: saracatinib 0.02 | sotrastaurin -0.096 | alvocidib -0.01 | Tubastatin A -0.001 | [1] -0.062 | defactinib -0.097 | rucaparib -0.027 | [2] 0.212 | encorafenib 0.042 | [3] -0.003

SERINC3 (UniProt Q13530)
inactive: saracatinib 0.002 | sotrastaurin 0.119 | alvocidib 0.134 | Tubastatin A -0.06 | [1] -0.043 | defactinib -0.016 | rucaparib 0.006 | [2] -0.216 | encorafenib -0.017 | [3] -0.065

SDHAF2 (UniProt Q9NX18)
inactive: saracatinib 0.08 | sotrastaurin -0.035 | alvocidib -0.026 | Tubastatin A 0.037 | [1] 0.016 | defactinib -0.002 | rucaparib 0.115 | [2] -0.078 | encorafenib -0.003 | [3] 0.01

RAP2C (UniProt Q9Y3L5)
Sequence of UniProt Q9Y3L5 (Q9Y3L5 whole entry, looked up): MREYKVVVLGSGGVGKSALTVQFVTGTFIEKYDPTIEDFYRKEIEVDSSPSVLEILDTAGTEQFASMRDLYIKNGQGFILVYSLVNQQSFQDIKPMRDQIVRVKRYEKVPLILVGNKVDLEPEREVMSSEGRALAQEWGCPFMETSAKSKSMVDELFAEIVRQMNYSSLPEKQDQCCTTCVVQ
inactive: saracatinib 0.04 | sotrastaurin 0.026 | alvocidib -0.009 | Tubastatin A -0.014 | [1] -0.058 | defactinib -0.044 | rucaparib -0.003 | [2] -0.054 | encorafenib -0.041 | [3] 0.01
